PubChem BioAssay
Active and inactive are the calls of the source.

What was measured:
[1] = system: PRMT1 (protein arginine N-methyltransferase 1); assay: PRMT1 binders on small-molecule microarrays, primary screen, biochemical, small-molecule microarray, 635 nm fluorescence (AID 1088); conditions: small-molecule microarray binding, higher = more signal;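 note: binding of Prmt1 protein to compounds spotted on small-molecule microarray slides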
[2] = yeast growth modulation, basal conditions, primary screen, YJM789 clinical isolate, OD600, 24 h (AID 1089);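 note: growth of clinical yeast isolate S. cerevisiae YJM 789 seeded 1000 cells per well; test concentration not given here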; conditions: S. cerevisiae YJM789 growth, higher = more signal, called active from +8 up or from −8 down
[3] = fission yeast growth modulation, primary screen, strain 972, OD600, 24 h, no modulator (AID 1090);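 note: basal condition with compound alone and no growth modifier present; test concentration not given here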; conditions: S. pombe 972 growth, higher = more signal, called active from +8 up or from −8 down
[4] = S. cerevisiae growth modulation with rapamycin, primary screen, strain BY4716, OD600, 96 h (AID 1091); conditions: higher = more signal, called active from +8 up or from −8 down; note: test concentration not given here
[5] = target: Torsin-1A-interacting protein 2 (Homo sapiens) (UniProt Q8NFQ8); assay: LULL1 binders on small-molecule microarray, primary screen, cell lysate, human LULL1 lysate, 635/667 nm fluorescence (AID 1092); conditions: hLULL1 lysate binding, 635 nm fluorescence, higher = more signal;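 note: probe is lysate of COS7 cells overexpressing human LULL1; score merges per-feature 667 nm fluorescence with signal-to-noise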
[6] = E. coli growth modulation, two-sided OD650, primary screen, E. coli filamentation project, strain DRC41, 24 h (AID 1093); conditions: OD650, 24 h, higher = more signal, called active from +8 up or from −8 down;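 note: MC1000 strain lacking acrAB efflux and sulA so SOS filamentation is blocked; test concentration not given here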
[7] = small-molecule microarray binders of probe aLefty2, primary screen, biochemical, biotinylated probe, 635/667 nm fluorescence (AID 1094); conditions: higher = more signal;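 note: score merges spot fluorescence near 667 nm with spot signal-to-noise ratio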
[8] = system: Noggin (protein binding on small-molecule microarray); assay: Noggin binders on small-molecule microarray, primary screen, biochemical, 635/667 nm fluorescence (AID 1095); conditions: 635 nm fluorescence, higher = more signal;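 note: score merges 667 nm feature fluorescence with signal to noise over triplicate slides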
[9] = target: Neurogenic locus notch homolog protein 3 (Homo sapiens) (UniProt Q9UM47); assay: NOTCH3 binders on small-molecule microarray, primary screen, biochemical, 635/667 nm fluorescence (AID 1096); conditions: NOTCH3 binding, 635 nm fluorescence, higher = more signal
[10] = small-molecule microarray binders of probe aEGFR, primary screen, biochemical, biotinylated probe, 635/667 nm fluorescence (AID 1097); conditions: higher = more signal;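 note: probe is a biotinylated anti-EGFR antibody binding compounds printed on slides; score combines fluorescence near 667 nm and signal to noise of each spot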
[11] = system: Plasmodium falciparum Sir2 (PF13_0152, Sir2A); assay: pfSir2 binders on small-molecule microarrays, primary screen, biochemical, small-molecule microarray, 635 nm fluorescence (AID 1098); conditions: small-molecule microarray binding, fluorescence 635 nm; higher = more signal;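 note: score merges spot fluorescence intensity with its signal-to-noise ratio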
[12] = small-molecule microarray binders of probe aDKK1, primary screen, biochemical, biotinylated probe, 635/667 nm fluorescence (AID 1099); conditions: higher = more signal;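 note: score merges 667nm spot fluorescence with signal to noise across triplicate slides; reference of the scale not given here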
[13] = small-molecule microarray binders of probe aCHRDL2, primary screen, biochemical, biotinylated probe, 635/667 nm fluorescence (AID 1100); conditions: higher = more signal
[14] = splicing luciferase reporter signal modulators, primary screen, spliceosome inhibition project, cell-based, HEK293, splice +/- reporter (AID 1101); conditions: luminescence, 24 h, higher = more signal, called active from +8 up or from −8 down;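 note: HEK293 cells carrying a splicing-competent luciferase reporter gene; test concentration not given here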
[15] = target: Fibroblast growth factor 10 (Homo sapiens) (UniProt O15520); assay: FGF10 binders on small-molecule microarrays, primary screen, biochemical, small-molecule microarray, 635 nm fluorescence (AID 1102); conditions: FGF10 binding, fluorescence 635 nm, higher = more signal
[16] = system: glycogen synthase kinase-3 (GSK3A per assay name; protocol says GSK3B); assay: GSK3 binders on small-molecule microarrays, primary screen, biochemical, small-molecule microarray, 635 nm fluorescence, GSK3A (AID 1103); conditions: small-molecule microarray binding, fluorescence 635 nm; higher = more signal; note: the record names both GSK3A and GSK3B
[17] = target: Epidermal growth factor receptor (Homo sapiens) (UniProt P00533); assay: EGFR binders on small-molecule microarrays, primary screen, biochemical, small-molecule microarray, 635 nm fluorescence (AID 1104); conditions: EGFR binding, higher = more signal;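 note: score merges 667 nm emission intensity with spot signal to noise over triplicate slides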
[18] = target: Follistatin-related protein 3 (Homo sapiens) (UniProt O95633); assay: FSTL3 binders on small-molecule microarrays, primary screen, biochemical, small-molecule microarray, 635 nm fluorescence (AID 1105); conditions: FSTL3 binding, higher = more signal;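 note: score merges emission near 667 nm and signal to noise per printed spot across three slides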
[19] = target: Dickkopf-related protein 1 (Homo sapiens) (UniProt O94907); assay: DKK1 binders on small-molecule microarrays, primary screen, biochemical, small-molecule microarray, 635 nm fluorescence scan (AID 1106); conditions: DKK1 binding, higher = more signal;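 note: score merges emission near 667 nm with signal to noise over three replicate slides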
[20] = system: Inhibin beta A chain (activin A); assay: INHBA (activin A) binders on microarrays, primary screen, biochemical, small-molecule microarray, 635 nm fluorescence scan (AID 1107); conditions: small-molecule microarray binding, higher = more signal;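 note: mouse activin A protein probed at 4.33 µg/mL on printed slides; score merges bound-protein fluorescence near 667 nm with spot signal-to-noise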

Neurogenic locus notch homolog protein 3 (Homo sapiens), sequence (Q9UM47 whole entry, looked up): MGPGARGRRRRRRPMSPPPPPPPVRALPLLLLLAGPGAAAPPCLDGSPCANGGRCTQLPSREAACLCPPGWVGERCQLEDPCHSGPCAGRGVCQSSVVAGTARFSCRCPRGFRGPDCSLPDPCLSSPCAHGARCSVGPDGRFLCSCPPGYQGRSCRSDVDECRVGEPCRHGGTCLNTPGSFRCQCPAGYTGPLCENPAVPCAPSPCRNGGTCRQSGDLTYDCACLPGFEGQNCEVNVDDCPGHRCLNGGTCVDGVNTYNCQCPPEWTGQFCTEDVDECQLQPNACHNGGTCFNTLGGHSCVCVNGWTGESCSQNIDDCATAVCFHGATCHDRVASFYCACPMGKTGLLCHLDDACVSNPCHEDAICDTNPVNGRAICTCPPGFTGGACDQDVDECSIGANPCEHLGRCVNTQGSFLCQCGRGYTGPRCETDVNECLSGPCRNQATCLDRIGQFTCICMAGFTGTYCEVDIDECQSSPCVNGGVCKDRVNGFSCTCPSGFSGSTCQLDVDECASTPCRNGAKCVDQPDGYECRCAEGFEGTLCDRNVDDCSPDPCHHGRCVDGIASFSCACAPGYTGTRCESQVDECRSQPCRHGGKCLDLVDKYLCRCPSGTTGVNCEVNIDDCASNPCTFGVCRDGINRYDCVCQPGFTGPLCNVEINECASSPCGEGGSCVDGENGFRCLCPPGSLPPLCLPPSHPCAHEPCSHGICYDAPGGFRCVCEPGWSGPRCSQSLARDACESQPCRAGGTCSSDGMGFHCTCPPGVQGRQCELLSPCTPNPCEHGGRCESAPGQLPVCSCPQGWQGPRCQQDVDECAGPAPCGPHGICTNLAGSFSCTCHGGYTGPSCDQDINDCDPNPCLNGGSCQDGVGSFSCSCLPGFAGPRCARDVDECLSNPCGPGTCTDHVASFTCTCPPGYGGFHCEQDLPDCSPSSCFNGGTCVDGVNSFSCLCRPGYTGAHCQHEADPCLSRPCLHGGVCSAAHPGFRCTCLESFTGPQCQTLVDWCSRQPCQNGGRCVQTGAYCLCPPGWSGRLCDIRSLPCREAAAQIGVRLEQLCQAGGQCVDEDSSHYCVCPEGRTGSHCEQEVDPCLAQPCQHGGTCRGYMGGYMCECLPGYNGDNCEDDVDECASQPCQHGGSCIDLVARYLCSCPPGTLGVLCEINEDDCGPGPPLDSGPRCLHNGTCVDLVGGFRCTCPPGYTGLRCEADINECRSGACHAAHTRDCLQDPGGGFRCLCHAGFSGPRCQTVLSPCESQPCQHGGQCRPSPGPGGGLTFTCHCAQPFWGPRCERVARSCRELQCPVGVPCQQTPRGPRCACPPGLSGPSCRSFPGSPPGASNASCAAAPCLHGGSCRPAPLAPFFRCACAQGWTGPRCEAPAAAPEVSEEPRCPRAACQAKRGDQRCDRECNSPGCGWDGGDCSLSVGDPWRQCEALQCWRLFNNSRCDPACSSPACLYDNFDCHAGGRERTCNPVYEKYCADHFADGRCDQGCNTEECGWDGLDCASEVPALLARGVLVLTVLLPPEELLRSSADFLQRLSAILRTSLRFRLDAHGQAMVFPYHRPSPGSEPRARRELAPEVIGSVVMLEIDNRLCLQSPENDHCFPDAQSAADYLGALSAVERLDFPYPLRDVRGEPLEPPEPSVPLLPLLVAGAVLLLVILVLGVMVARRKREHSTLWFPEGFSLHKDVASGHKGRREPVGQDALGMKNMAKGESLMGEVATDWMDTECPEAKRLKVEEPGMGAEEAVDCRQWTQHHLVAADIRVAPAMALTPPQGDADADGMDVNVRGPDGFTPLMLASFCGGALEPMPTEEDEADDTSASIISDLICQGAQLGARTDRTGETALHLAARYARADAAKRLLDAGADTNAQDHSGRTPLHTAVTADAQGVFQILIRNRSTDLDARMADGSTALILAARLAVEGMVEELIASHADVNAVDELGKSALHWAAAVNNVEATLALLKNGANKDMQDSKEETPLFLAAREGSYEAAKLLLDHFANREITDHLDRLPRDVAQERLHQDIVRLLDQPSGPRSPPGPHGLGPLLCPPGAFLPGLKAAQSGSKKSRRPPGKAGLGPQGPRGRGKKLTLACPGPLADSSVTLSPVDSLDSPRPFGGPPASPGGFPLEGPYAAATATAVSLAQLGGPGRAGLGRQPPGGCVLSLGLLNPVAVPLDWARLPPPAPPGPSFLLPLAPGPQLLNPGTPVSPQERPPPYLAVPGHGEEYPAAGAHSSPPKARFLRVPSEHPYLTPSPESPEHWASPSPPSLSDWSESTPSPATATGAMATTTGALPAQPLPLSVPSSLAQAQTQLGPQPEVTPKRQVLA
Torsin-1A-interacting protein 2 (Homo sapiens), sequence (Q8NFQ8 whole entry, looked up): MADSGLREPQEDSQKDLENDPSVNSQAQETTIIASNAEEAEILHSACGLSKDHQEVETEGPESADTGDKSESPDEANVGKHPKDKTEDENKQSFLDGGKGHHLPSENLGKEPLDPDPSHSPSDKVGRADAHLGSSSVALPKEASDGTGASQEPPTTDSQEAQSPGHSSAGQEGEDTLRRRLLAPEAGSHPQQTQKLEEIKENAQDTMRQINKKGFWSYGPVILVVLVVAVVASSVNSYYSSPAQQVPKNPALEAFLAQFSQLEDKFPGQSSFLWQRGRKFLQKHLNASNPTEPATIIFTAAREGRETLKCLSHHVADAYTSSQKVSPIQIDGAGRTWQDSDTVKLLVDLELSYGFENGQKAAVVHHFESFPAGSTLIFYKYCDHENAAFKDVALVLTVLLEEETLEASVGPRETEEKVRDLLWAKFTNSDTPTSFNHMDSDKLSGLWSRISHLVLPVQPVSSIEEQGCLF
Follistatin-related protein 3 (Homo sapiens), sequence (O95633 whole entry, looked up): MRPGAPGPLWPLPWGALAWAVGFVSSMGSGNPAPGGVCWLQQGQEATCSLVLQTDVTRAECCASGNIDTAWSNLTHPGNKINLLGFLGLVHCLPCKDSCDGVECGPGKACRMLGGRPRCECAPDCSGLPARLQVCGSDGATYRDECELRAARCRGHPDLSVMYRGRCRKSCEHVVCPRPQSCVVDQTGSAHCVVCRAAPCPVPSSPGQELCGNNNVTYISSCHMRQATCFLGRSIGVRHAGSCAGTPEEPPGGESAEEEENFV
Fibroblast growth factor 10 (Homo sapiens), sequence (O15520 whole entry, looked up): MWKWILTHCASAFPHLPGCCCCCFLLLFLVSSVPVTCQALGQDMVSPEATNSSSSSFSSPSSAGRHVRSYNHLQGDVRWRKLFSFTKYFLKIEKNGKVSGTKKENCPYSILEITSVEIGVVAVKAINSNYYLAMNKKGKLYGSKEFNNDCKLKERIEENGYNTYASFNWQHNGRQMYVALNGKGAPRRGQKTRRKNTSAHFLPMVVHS
Dickkopf-related protein 1 (Homo sapiens), sequence (O94907 whole entry, looked up): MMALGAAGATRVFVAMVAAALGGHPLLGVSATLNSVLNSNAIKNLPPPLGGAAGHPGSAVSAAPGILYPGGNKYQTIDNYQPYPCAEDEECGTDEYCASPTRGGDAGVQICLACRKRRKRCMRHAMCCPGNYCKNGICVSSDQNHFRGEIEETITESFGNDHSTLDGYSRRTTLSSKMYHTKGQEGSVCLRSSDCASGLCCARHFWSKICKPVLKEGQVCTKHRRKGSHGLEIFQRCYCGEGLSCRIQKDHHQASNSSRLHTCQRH
Epidermal growth factor receptor (Homo sapiens), sequence (P00533 whole entry, looked up): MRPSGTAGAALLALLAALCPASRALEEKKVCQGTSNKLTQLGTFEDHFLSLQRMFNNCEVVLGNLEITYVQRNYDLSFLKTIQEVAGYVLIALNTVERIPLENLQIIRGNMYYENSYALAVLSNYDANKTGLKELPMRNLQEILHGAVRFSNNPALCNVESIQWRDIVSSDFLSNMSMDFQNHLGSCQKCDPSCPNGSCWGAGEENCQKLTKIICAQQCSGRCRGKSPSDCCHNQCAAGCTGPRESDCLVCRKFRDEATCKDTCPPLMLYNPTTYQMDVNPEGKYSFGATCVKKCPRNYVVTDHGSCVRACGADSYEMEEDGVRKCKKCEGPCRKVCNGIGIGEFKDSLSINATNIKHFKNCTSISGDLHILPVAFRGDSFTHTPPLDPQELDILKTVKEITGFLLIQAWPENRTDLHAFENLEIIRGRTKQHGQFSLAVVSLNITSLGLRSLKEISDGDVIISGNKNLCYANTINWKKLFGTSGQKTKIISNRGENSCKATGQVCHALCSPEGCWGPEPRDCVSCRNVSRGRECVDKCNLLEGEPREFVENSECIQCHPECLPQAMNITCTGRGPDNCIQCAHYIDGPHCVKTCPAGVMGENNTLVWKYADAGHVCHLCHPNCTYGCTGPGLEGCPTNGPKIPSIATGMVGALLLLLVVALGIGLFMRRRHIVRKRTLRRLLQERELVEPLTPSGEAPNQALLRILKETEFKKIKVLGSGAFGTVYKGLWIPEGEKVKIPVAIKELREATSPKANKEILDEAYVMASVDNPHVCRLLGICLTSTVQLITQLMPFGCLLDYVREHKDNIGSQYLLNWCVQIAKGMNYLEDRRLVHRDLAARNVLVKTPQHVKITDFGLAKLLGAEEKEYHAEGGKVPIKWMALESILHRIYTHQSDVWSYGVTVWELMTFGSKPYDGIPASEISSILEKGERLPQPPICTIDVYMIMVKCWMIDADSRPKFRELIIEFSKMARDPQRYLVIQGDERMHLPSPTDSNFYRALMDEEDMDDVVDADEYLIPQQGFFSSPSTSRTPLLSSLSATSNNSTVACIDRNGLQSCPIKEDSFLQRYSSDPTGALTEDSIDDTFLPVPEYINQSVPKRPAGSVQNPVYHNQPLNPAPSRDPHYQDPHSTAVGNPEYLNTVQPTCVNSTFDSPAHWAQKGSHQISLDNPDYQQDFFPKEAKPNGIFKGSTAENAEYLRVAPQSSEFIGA

| SMILES | composite z-score [1] | z-score [2] | z-score [3] | z-score [4] | composite z-score [5] | z-score [6] | composite z-score [7] | composite z-score [8] | composite z-score [9] | composite z-score [10] | composite z-score [11] | composite z-score [12] | composite z-score [13] | z-score [14] | composite z-score [15] | composite z-score [16] | composite z-score [17] | composite z-score [18] | composite z-score [19] | composite z-score [20] |
| --- | --- | --- | --- | --- | --- | --- | --- | --- | --- | --- | --- | --- | --- | --- | --- | --- | --- | --- | --- | --- |
| O=C1C2C=CC(C(O)c3ccc4c(c3)OCO4)N(Nc3ccc([N+](=O)[O-])cc3)C2C(=O)N1c1ccccc1 (stereo not given) | 0.66 | -0.664 (inactive) | 0.484 (inactive) | 1.36 (inactive) | 1.97 | -0.245 (inactive) | -0.222 | -0.0077 | 0.777 | 0.006 | 1.73 | -0.0669 | -0.162 | -0.0322 (inactive) | 0.67 | 0.675 | 0.342 | 0.381 | 0.207 | 0.278 |
| C=CC[C@]1(C(=O)N2CCOCC2)N=C(c2ccc(OCCCO)cc2)O[C@H]1c1ccccc1N=[N+]=[N-] | 1.54 | -0.0233 (inactive) | -1.22 (inactive) | 0.206 (inactive) | 3.45 | 0.734 (inactive) | 0.405 | 0.752 | 1.11 | -0.0406 | 0.945 | 0.779 | 1.17 | -1.23 (inactive) | 0.95 | 1.29 | 0.23 | 0.673 | -0.201 | 1.09 |
| CCCNC(=O)[C@@H]1c2ccccc2C(=O)N(Cc2ccccc2OC)[C@H]1c1ccc(CO)cc1 | 0.286 | 0.105 (inactive) | -0.19 (inactive) | 0.353 (inactive) | 3.06 | 0.387 (inactive) | -0.139 | 0.986 | 1.11 | -0.142 | 1.37 | 0.0051 | 0.4 | 0.233 (inactive) | 0.714 | 0.68 | 0.0755 | 0.995 | 0.216 | -0.258 |
| CCOC(=O)C[C@H]1[C@H](OC(=O)c2ccc(-c3ccccc3)cc2)[C@@H](NC(=O)c2ccccc2)c2cc(OCCCO)ccc2N1C(=O)Cc1ccc(OC)cc1 | -0.719 | 0.883 (inactive) | -0.414 (inactive) | 1.45 (inactive) | 0.734 | 0.258 (inactive) | -0.192 | 0.23 | -0.712 | -0.21 | -0.881 | -0.0345 | 0.565 | -0.486 (inactive) | 0.241 | -0.919 | 0.0903 | -0.56 | -0.237 | 0.54 |
| CCCCCCc1nc(-c2ccc(-c3ccc(Cl)c(Cl)c3)o2)c(C)c2c1[Si](C(C)C)(C(C)C)OC2 | 0.337 | -0.972 (inactive) | -3.62 (inactive) | 0.0962 (inactive) | 0.703 | -0.0336 (inactive) | -0.259 | -0.123 | -0.243 | -0.233 | -0.0921 | -0.233 | -0.102 | -1.62 (inactive) | -0.57 | -0.555 | -0.648 | -0.374 | -0.446 | 0.375 |
| COc1ccc(NN2C(C(O)c3ccc(N(C)C)cc3)C=CC3C(=O)N(C4CCCCC4)C(=O)C32)cc1 (stereo not given) | 1.51 | -0.229 (inactive) | 0.594 (inactive) | 0.687 (inactive) | 2.91 | -0.386 (inactive) | 0.329 | 0.134 | 1.09 | 0.174 | 1.01 | 1.15 | 0.649 | -0.438 (inactive) | 0.635 | 1.3 | 0.322 | 0.659 | -0.28 | 0.814 |
| O=C(CS)NCCCCCNC(=O)[C@@H]1C[C@@H]2C(=O)NCC(=O)N2[C@@H]1c1ccc(O)cc1 | 1.08 | 0.118 (inactive) | -0.771 (inactive) | 0.494 (inactive) | 1.47 | 2.13 (inactive) | -0.124 | 0.362 | 0.179 | -0.15 | 0.793 | -0.179 | 0.347 | 0.0774 (inactive) | 0.528 | 0.692 | 0.17 | 0.157 | -0.109 | 0.606 |
| NC(=O)NCC#Cc1ccc2c(c1)[C@]1(C(=O)N2)[C@H](C(=O)O)[C@H]2C(=O)O[C@H](c3ccccc3)[C@H](c3ccccc3)N2[C@@H]1c1ccc(O)cc1 | 0.167 | 0.0288 (inactive) | -0.856 (inactive) | -0.483 (inactive) | 0.68 | -1.16 (inactive) | 0.883 | 0.758 | 0.767 | 0.0156 | 0.783 | 1.18 | 1.24 | 0.72 (inactive) | 0.295 | -0.576 | -0.16 | 1.28 | 0.181 | 1.25 |
| COCC(=C=CC[C@@H](O)c1ccc(OCCO)cc1)C[C@@H](O)c1ccccn1 | 0.37 | -0.64 (inactive) | -1.13 (inactive) | -0.0669 (inactive) | 0.608 | -0.136 (inactive) | -0.0931 | 0.274 | -0.0817 | 0.361 | 0.0525 | -0.201 | -0.288 | 0.0733 (inactive) | 0.377 | 0.0621 | 0.0724 | 0.439 | 0.0579 | 1.18 |
| C=CC[C@]1(C(N)=O)COC(c2ccc(OCCCO)cc2)=N1 | 0.322 | 0.924 (inactive) | -1.09 (inactive) | -1.09 (inactive) | 1.38 | 1.27 (inactive) | 0.301 | 0.27 | -0.769 | -0.139 | -0.171 | -0.145 | 0.381 | -0.359 (inactive) | 0.577 | -0.557 | 0.0704 | -0.235 | -0.314 | 0.927 |
| COC(=O)c1c(CC[C@@H](CO)NC(=O)N[C@@H](Cc2ccccc2)Cn2cc(-c3ccccn3)nn2)oc(C(=O)N2CCOCC2)c1C(=O)OC | 0.278 | 0.503 (inactive) | 0.82 (inactive) | -0.593 (inactive) | 0.843 | -0.613 (inactive) | -0.124 | 0.227 | 0.495 | -0.183 | 0.327 | -0.299 | -0.247 | 0.373 (inactive) | 0.136 | -0.27 | -0.002 | 0.172 | -0.296 | 0.119 |
